Tgondii IFNg = T. gondii growth inhibition under IFN-gamma; Toxoplasma gondii growth in IFN-gamma-treated host cells; active compounds read low; activity change, negative = inhibition, % (test concentration not listed); actives 3.8% (n = 69,000); in the data active means activity change below about -70%, passing the limit was not always enough;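 further: host cells are HeLa cells infected with Toxoplasma gondii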
* marks the source's active call; other numbers are inactive results; i = inactive. Many of the other results were omitted from the sample, so hits are more common in it than they were.

SMILES	Tgondii IFNg
Cc1ccc(-c2nnc(-c3nc(NCc4cccc(F)c4)c4ccccc4n3)o2)cc1	-29.6
CC(=O)Nc1ccc2c(c1)CCC(=O)N2CC(C)C	16.8
COc1ccc(N2CC3(CCN(c4ccc(C)nn4)C3)CC2=O)cc1 (configuration not stated)	7.5
COc1cc2ncn(-c3cc(OCc4ccccc4C(F)(F)F)c(C(N)=O)s3)c2cc1OC	-87.9*
CCOc1cccc(C2c3[nH]c4ccccc4c3CCN2C(=O)c2ccc(Br)cc2)c1 (configuration not stated)	-97.8*
CC1CCN(c2ncnc3c2cnn3CC(=O)Nc2ccc(OC(F)(F)F)cc2)CC1	-33.1
O=C(c1cccnc1)N1CCC2(CC(OCC3CC3)CO2)C1 (configuration not stated)	2.0
COc1cccc(CN(C(=O)c2ccc(C)cc2)C2(C(=O)NCc3ccccc3)CCN(C(C)=O)CC2)c1OC	-93.4*
O=C(NCc1cc(F)cc(F)c1)c1c(O)c2cccnc2n(-c2ccccc2)c1=O	-91.0*
S=c1[nH]nc(-c2ccncc2)n1-c1cccc(Cl)c1	14.7
Cn1c(=O)c(C(=O)Nc2cnn(Cc3cccc(F)c3)c2)nc2ccccc21	-17.4
Cc1ccc2nc(SCC(=O)Nc3ccc(F)cc3)c(C)cc2c1	-26.3
Cc1cc(C)c(CSCCn2c(C)ccc2C)c(C)c1	6.9
COC1CC2(CCN(S(=O)(=O)c3cccs3)CC2)c2ccccc21 (configuration not stated)	-5.0
NC(N)=N/N=C/c1c(Cl)cccc1Cl	-3.6
CCCCCCC#Cc1cncc(NC(=O)N2CCN(c3ccccc3)CC2)c1	-4.7
CNc1ncccc1C(=O)N1CCOC(CC2CCCCC2)C1 (configuration not stated)	5.0
Cc1ccc(C(=O)N2CCc3c([nH]c4ccccc34)C2c2ccc(C)cc2)cc1 (configuration not stated)	i
CCc1cnc(N2CCN(CCN(C)C)c3ncccc3C2)nc1	0.9
Cc1nc(C)c(S(=O)(=O)N2CC(n3nc(-c4ccccc4)ccc3=O)C2)s1	-25.6
CCNC(=O)CN1CCN(Cc2cnc3c(-c4ccccc4)cnn3c2)CC1	4.4
COc1ccc(NS(=O)(=O)c2ccc3[nH]c(=O)ccc3c2)cc1Cl	62.8
Cc1cnn(Cc2nc(-c3ccc(NC(=O)c4ccc(F)cc4)cc3)oc2C)c1	-82.4*
Fc1ccc(CN(Cc2ccncc2)Cc2cccc(-n3cccn3)c2)cc1	-16.6
CCOc1cccc(C2c3[nH]c4ccccc4c3CCN2C(=O)c2cc3ccccc3[nH]2)c1 (configuration not stated)	i
SMILES	Tgondii IFNg
COCCN1C(=O)CCc2cc(NS(=O)(=O)c3ccc(C)cc3)ccc21	39.4
CCCCC(CC)CNC(=O)CCCCCN1C(=O)c2ccccc2C1=O (configuration not stated)	13.2
CC(=O)N1CCC(C(=O)NCc2ccccc2)(N(C(=O)c2ccc(C)cc2)c2ccc(C)c(Cl)c2)CC1	-31.8
O=C(NC1(c2ccc3c(c2)OCO3)CCCC1)c1ccc(=O)[nH]n1	4.4
CC(C)c1ccc(NC(=O)CSc2nccc(-c3csc(-c4ccccc4)n3)n2)cc1	-21.9
Cc1ccc(-c2cc(O)c3c(c2)CN(C(=O)CCCn2cncn2)CCO3)cc1	-75.7*
Cc1ccn2cc(-c3cc4c(ccc5ccccc54)oc3=O)nc2c1	28.9
CN(C)C(=O)C1CC2(CO1)c1ccccc1CN2CC1CC1 (configuration not stated)	-1.3
FC(F)(F)c1cc(Oc2ccccc2)ncc1-c1nnc(-c2ccccc2Cl)o1	-58.9
C[C@]12CCC3c4ccc(OS(=O)(=O)O)cc4CCC3C1CCC2=O (some centres not stated)	17.4
Clc1ccc(CSc2nnc(-c3c[nH]c4ccccc34)o2)cc1	-57.9
O=C(NCc1cccnc1)C1CC2CN(Cc3ccc(Cl)cc3)CC1O2 (configuration not stated)	-9.8
Cc1nc(CCNC(=O)C2CCN(S(=O)(=O)c3ccc(Cl)cc3)CC2)cs1	12.4
CS(=O)(=O)N1CCCC2(COCCN(c3cnccn3)C2)C1 (configuration not stated)	-0.3
CN(C)C(=O)CN1CCC2(CC1)CC(NC1CCOCC1)c1ccccc12 (configuration not stated)	-24.3
CO[C@H]1CO[C@@]2(CCCN(C(=O)c3cccc(C)n3)C2)C1	1.6
CNC(=O)c1ccccc1Nc1nc(Nc2ccc3c(c2OC)CCC[C@H](N2CCN(CCO)CC2)C3)ncc1Cl	-75.4*
O=C1N(Cc2ccccn2)C(=O)C2(CCN(Cc3c(F)cccc3Cl)CC2)N1Cc1ccccc1	-72.9*
CNC(=O)C[C@@H]1C[C@@H]2CN(Cc3ccc4c(c3)OCO4)C[C@H]2O1	4.6
CCN(CC)C(=O)CC1CC2(CCN(C(=O)N3CCOCC3)CC2)c2ccccc21 (configuration not stated)	7.7
Fc1cccc(CNc2nc(-c3nnc(-c4ccccc4)o3)nc3ccccc23)c1	122.9
CCC(=O)Nc1cccc(C(=O)N2CCC[C@H]2CO)c1	5.2
O=C(Nc1cccnc1)[C@@H]1C[C@H]2CCN(c3ncc(F)cn3)C[C@@H]2O1	11.2
C[C@@H]1CN([C@@H](C)CO)S(=O)(=O)c2ccc(C#Cc3ccccc3F)cc2O[C@H]1CN(C)C(=O)Cc1cccnc1	-90.3*
COCCC(=O)c1cc(-c2cn(-c3ccccn3)c(C)n2)n2ccccc12	347.6
SMILES	Tgondii IFNg
CCCCCCNC1=NCCCS1	6.2
Cc1ccc(NCN2C(=O)CSC2=O)c(C)c1	-87.7*
Cc1ccc(C(=O)N(CCCN)[C@@H](c2oc3cc(Cl)ccc3c(=O)c2Cc2ccccc2)C(C)C)cc1	-68.5
CN(Cc1cnc(-c2ccccn2)nc1)Cc1cnn(-c2ccccc2)c1	4.1
O=C(CN1CCC(c2ccccc2)CC1)Nc1cnn(Cc2cccc(F)c2)c1	-14.4
O=C(CCC(=O)c1cccs1)c1cccs1	239.6
CN1CCC(Cc2noc(-c3cccc(Cn4cccn4)c3)n2)CC1	-4.9
O=C(Cc1ccccc1O)NCc1cccnc1Oc1ccccc1F	-25.9
Cc1ccc(F)cc1S(=O)(=O)N1CCC(c2nc(C(=O)N3CCCCC3)c(C)o2)CC1	-77.1*
CC1(c2ccccc2)OC(=O)C(C#N)C12CCCCC2 (configuration not stated)	-23.5
NC1=Nc2ccc(Cl)cc2C1(O)c1ccccc1 (configuration not stated)	-96.7*
CCCN1C(=O)CCc2cc(NS(=O)(=O)c3ccc(Cl)c(Cl)c3)ccc21	-52.1
O=C(CC1=CCNCC1)N1CCC(c2n[nH]c(=O)n2-c2ccccc2)CC1	-73.3*
COc1ccccc1S(=O)(=O)N(C)C[C@H]1OCc2ccccc2-c2ccccc2C(=O)N([C@H](C)CO)C[C@H]1C	-13.4
O=C(CCn1nnc2ccccc21)Nc1nnc(COc2ccc(F)cc2)s1	-68.8
c1ccc2c(c1)CC1(CCCCC1)n1nnnc1-2	27.8
CCN1CCC2(CC1)OC(=O)C(C)=C2C(=O)Nc1cccc(OC)c1	70.0
Cc1cnn(Cc2nc(-c3ccc(NC(=O)c4ccc(C(F)(F)F)cc4)cc3)oc2C)c1	-63.4
Cc1ccc(-c2cc(-n3cnc4c(-c5ccc(C)cc5)nsc4c3=O)n[nH]2)cc1	10.0
O=C(c1ccncc1)N1CCc2c([nH]c3ccccc23)C1c1ccccc1 (configuration not stated)	337.0
N#C/C(=C/c1ccc(O)c(O)c1)C(=O)NCCCc1ccccc1	3.4
CC(C)C1C=CCN1C(=O)C1(Oc2ccc(Cl)cc2)CCNCC1 (configuration not stated)	-25.7
CCOC(=O)c1c[nH]c2ccc(OC)cc2c1=O	-87.8*
